The record followed here is PubChem BioAssay (NCI).

What all share (experiment): NCI-60 one-dose screen, 48 h (100 = growth as untreated, 0 = no growth, -100 = all killed)
What all share (settings): 10 µM unless noted

In assay [1] the test system is HCT-15 colon.
Assay [2] has as its system HT29 colon.
Assay [3] deals with SNB-75 CNS.
The test system of assay [4] is SNB-19 CNS.
Assay [5] relates to U251 CNS.
The subject of assay [6] is PC-3 prostate.
Assay [7] relates to SK-MEL-5 melanoma.
The test system of assay [8] is UACC-62 melanoma.
For assay [9], the system named is LOX IMVI melanoma.
Assay [10] concerns SK-MEL-28 melanoma.

This is part of a sample that, as a whole, favours compounds with a hit. Of some 83,000 tested, about 20% had one in any assay.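 Results are percent growth after 48 hours of single-concentration exposure. 100 means growth as in untreated cells, lower positive values show inhibition; negative values down to -100 show cell death.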 Unmarked numbers belong to inactive results. Activity calls are given as the source filed them. How the source made its calls: active means growth percent below 10; inactive means the rest.

Regarding `COc1cccc(Nc2ccnc3[nH]c4ccc([N+](=O)[O-])cc4c23)c1`, the growth in assay [1] was 31.4%; in assay [2], 24.3%; in [3], 21%; in [4], 37.4%; in assay [5] it was 42%; in [6], 48.2%. The growth in assay [7] is 38.7%; in assay [8], 24.2%; in assay [9], 52.2%; in assay [10] it was 65.7%.

As for `Cn1cc(-c2nc(-c3c[nH]c4ccncc34)cs2)c2cc(Br)ccc21`, the growth was -85.4% (active) in assay [1]; -81.9% (active) in [2]; -97% (active) in assay [3]; -76% (active) in assay [4]; -84.1% (active) in [5]; -86.4% (active) in assay [6]. Further, the growth in assay [7] is -47.9% (active); in assay [8], -86.7% (active); in assay [9], -90% (active); in assay [10] it was -91.3% (active).

For `CCN1C(=S)N(CC)C2C1NC(=S)N2/N=C/C=C/c1ccccc1OC` (stereo not given), the growth in assay [1] is 14.9%; in assay [2], 2.78% (active); in assay [3] it was -5.85% (active); in assay [4], 26.5%; in [5] it was 13.1%; in assay [6] it was 33%. Also, the growth is 17.3% in assay [7], 23.5% in assay [8], 19% in assay [9] and 54.5% in assay [10].

On to `O=C(/C=C/c1ccccc1)Nc1ncc(Cc2ccccc2)s1`, for which the growth in assay [1] was 14.2%; in [2], 4.97% (active); in assay [3] it was -2.19% (active); in assay [4], 42.6%; in assay [5] it was 9.07% (active); in [6], 23.4%. In addition, the growth is 30.6% in assay [7], 3.28% (active) in assay [8], 6.49% (active) in [9] and 47% in assay [10].

In the case of `O=C(O)CCCc1cnc2c3sccc3nc(SCc3c(Cl)cccc3Cl)n12`, the growth in [1] was 36.9%; in assay [2] it was 15.6%; in assay [3], 16%; in assay [4], 41%; in [5], 29.5%; in assay [6] it was 50.7%. Moreover, the growth in assay [7] was 52.9%; in assay [8], 21.2%; in [9], 39.9%; in assay [10], 75.3%.

Consider `CCNCc1ccc(O)c2ncccc12`, for which the growth in [1] was 28%; in assay [2], 95.9%; in [3] it was 31.1%; in assay [4], 24.2%; in assay [5] it was 17.7%; in assay [6], 23.4%. Besides, the growth in [7] was 6.19% (active); in [8] it was 25%; in assay [9], 31%; in assay [10] it was 65.6%.

Take `COc1cc(C2C3=C(COC3=O)N(CCO)c3cc4c(cc32)OCCO4)cc(OC)c1OC` (stereo not given): the growth in [1] was 6.81% (active); in assay [2] it was -25.4% (active); in [3], -5.04% (active); in assay [4], 7.63% (active); in assay [5], 9.63% (active); in [6], 14.3%. For the same molecule, the growth in assay [7] was -30.9% (active); in assay [8], 6.33% (active); in assay [9] it was 17.7%; in assay [10], 42.8%.

Take `CSCCC(NC(=O)c1ccccc1)C(=O)N/N=C1\S/C(=C/c2ccc(Cl)cc2)C(=O)N1C` (stereo not given): the growth in assay [1] was 96.4%; in assay [2], 91.4%; in assay [3], 57.8%; in assay [4], 68.1%; in assay [5], 64.2%; in [6] it was 84.9%. Besides, the growth was 82.9% in assay [7], 91.1% in assay [8], 89.3% in [9] and 85.9% in assay [10].

For `C=C(CN1CC=CCC1)[C@@H]1CC[C@]2(CO)CC[C@]3(C)[C@H](CC[C@@H]4[C@@]5(C)CC[C@H](O)C(C)(C)[C@@H]5CC[C@]43C)[C@@H]12`, the growth in assay [1] is 92.2%; in assay [2], 55.3%; in [3] it was 108%; in assay [4], 99.8%; in assay [5], 88.3%; in assay [6], 77.5%. Moreover, the growth in assay [7] was 96.2%; in [8] it was 98%; in assay [9], 99.8%; in assay [10], 101%.

Regarding `COc1cc2cc(Oc3ccc(NC(=O)Nc4ccccc4)cc3)c(C)nc2cc1OCCN1CCCCC1`, the growth is 14.3% in assay [1]; 17% in [2]; 74.9% in assay [3]; 91.6% in [4]; 21.5% in [5]; 82.7% in assay [6]. Moreover, the growth was 84.7% in [7], 95.4% in assay [8], 78.7% in [9] and 91.6% in assay [10].

As to `N#Cc1c(NC(=O)c2cccs2)[n+]([O-])c2ccc(Cl)cc2[n+]1[O-]`, the growth is 111% in assay [1]; 107% in assay [2]; 91.7% in [3]; 103% in assay [4]; 99% in assay [5]; 96% in [6]. In addition, the growth in assay [7] was 37.7%; in assay [8], 82.2%; in assay [9] it was 94.8%; in assay [10] it was 106%.

Turning to `CCCCCCCCn1ccc2cc(NC(=O)Cn3cc(CN4CCC(C)CC4)nn3)ccc21`, the growth in [1] is -32.2% (active); in [2], -66.9% (active); in [3], 79.1%; in [4] it was -34.8% (active); in assay [5], -57.6% (active); in assay [6], 43%. The growth in assay [7] was -23% (active); in [8], -77.8% (active); in [9] it was -85.3% (active); in [10] it was -86.9% (active).

For the molecule `NC(=O)c1ccc(NC(=O)c2oc3ccccc3c2-c2cnn(-c3ccccc3)c2)cc1`, the growth in assay [1] was 43.2% [50 µM]; in assay [2], 2.07% [50 µM] (active); in assay [3] it was -25.5% [50 µM] (active); in [4], 2.3% [50 µM] (active); in [5], -19.2% [50 µM] (active); in assay [6], 6.29% [50 µM] (active). Besides, the growth was 4.65% [50 µM] (active) in assay [7], 45.3% [50 µM] in assay [8], -22.6% [50 µM] (active) in assay [9] and 25.6% [50 µM] in assay [10].

With `CN1C(=O)/C(=C/c2ccc(C(=O)Nc3ncc(Cc4ccc(F)cc4)s3)cc2)SC1=S`, the growth in [1] was 22.4%; in [2] it was 29.5%; in [3], 40.3%; in [4], 60.5%; in [5] it was 65.2%; in assay [6] it was 52.4%. Besides, the growth in assay [7] is 17.6%; in assay [8], 9.34% (active); in [9], 15.4%; in assay [10], 58%.

In the case of `COc1cc(C2Cc3ncccc3-c3[nH]c(=O)c4cccnc4c32)cc(OC)c1OC` (stereo not given), the growth in assay [1] is 16.9%; in [2] it was 0.572% (active); in assay [3], 41.1%; in [4] it was 29.2%; in [5], 15.8%; in [6], 21.8%. Also, the growth in assay [7] is 18.6%; in assay [8], 28.2%; in [9], 29.2%; in assay [10] it was 66.4%.

Consider `CC1COCC(C)N1C1=C(Cl)C(=O)c2ccccc2C1=O` (stereo not given), for which the growth in assay [1] is 36.6%; in assay [2], 89.7%; in [3], 120%; in [4] it was 96.4%; in assay [5], 45.6%; in [6], 47.2%. For the same molecule, the growth is 66.5% in [7], 76.6% in [8], 7.84% (active) in assay [9] and 87% in assay [10].

On to `O=C(Nc1nc(C(=O)N2CCN(C(c3ccccc3)c3ccccc3)CC2)cs1)c1ccc(NC2CCCCC2)c([N+](=O)[O-])c1`, for which the growth in [1] was 96.9%; in assay [2], 86.1%; in assay [3] it was 86.1%; in [4], 85.9%; in [5], 83.5%; in [6], 76.1%. Further, the growth in assay [7] is 60.6%; in assay [8], 67.1%; in assay [9], 91.5%; in [10], 100%.

Turning to `CCOC(=O)C/C(=N\Nc1cc(=O)[nH]c2ccc(Cl)cc12)C(=O)OCC`, the growth was 105% in [1]; 109% in assay [2]; 96.7% in assay [3]; 94.9% in [4]; 107% in [5]; 88.3% in [6]. For the same molecule, the growth in assay [7] was 98.7%; in assay [8] it was 92.5%; in [9] it was 95.7%; in assay [10], 103%.

For `COc1cc2c3c(c1O)-c1ccccc1[C@@H]1OC(=O)N(CC2)[C@H]31`, the growth in assay [1] is 100%; in assay [2], 106%; in assay [3], 90.5%; in assay [4] it was 104%; in assay [5], 94.8%; in assay [6] it was 70.7%. Besides, the growth was 96.1% in assay [7], 90.1% in assay [8], 99.1% in assay [9] and 118% in assay [10].

`CCN(CC)c1ccc(/C=C\c2cc(C)c3cc(C)ccc3n2)cc1`: the growth in assay [1] was 21.1%; in assay [2], -17.9% (active); in assay [3], 39.7%; in [4], 49.5%; in [5], 25.6%; in assay [6] it was 23.1%. Moreover, the growth in assay [7] is 2.69% (active); in assay [8], 36.8%; in [9], 18.1%; in assay [10] it was 50.7%.

In the case of `O=C1Nc2ccc(F)cc2/C1=C\c1nc(-c2ccccc2F)n2ccccc12`, the growth in assay [1] is 26.3%; in [2], 13.8%; in assay [3], 95.8%; in assay [4], 94.3%; in assay [5], 73.5%; in assay [6], 76.3%. In addition, the growth was 89.7% in assay [7], 94.6% in assay [8], 61% in assay [9] and 130% in assay [10].

With `C/C(=N\O)C(=O)NCCCCCC(=O)Nc1ccccc1`, the growth in assay [1] was 101%; in [2] it was 104%; in assay [3], 88.2%; in assay [4], 99.3%; in [5], 98.6%; in assay [6], 104%. In addition, the growth is 91.7% in assay [7], 94.3% in assay [8], 89.7% in assay [9] and 114% in assay [10].

As for `O=C(Nc1cccc(NC(=O)C2CCCCC2)c1)c1ccccn1`, the growth was 100% in assay [1]; 90.4% in [2]; 87% in [3]; 111% in assay [4]; 109% in assay [5]; 104% in [6]. Also, the growth in [7] was 99.7%; in assay [8], 96.8%; in [9], 90.6%; in assay [10] it was 103%.

`S=c1ssnc1-c1cccs1`: the growth was 99% in [1]; 105% in [2]; 97.1% in [3]; 96.8% in [4]; 100% in [5]; 94.3% in [6]. Further, the growth in assay [7] was 57.3%; in assay [8] it was 90.7%; in assay [9], 92.3%; in assay [10], 112%.

Take `CCc1cccc(Sc2cc(C(=O)N3Cc4ccc(OCCN(C)C)cc4C3)ccc2O)c1`: the growth in [1] is 30.7%; in [2], 103%; in [3] it was 121%; in assay [4], 71.2%; in [5] it was 54.9%; in assay [6], 54.6%. Moreover, the growth was 26.5% in assay [7], 66.5% in assay [8], 46.7% in assay [9] and 90.8% in assay [10].

`C=NNc1ccccc1`: the growth was 87.4% in [1]; 108% in assay [2]; 90.9% in [3]; 93.8% in assay [4]; 88.1% in assay [5]; 63.8% in assay [6]. Moreover, the growth in assay [7] was 98.8%; in [8], 50.2%; in [9], 62.8%; in [10], 117%.
